Assay results taken from PubChem BioAssay (Tox21).
“And” between values parts separate entries of the source, which are not always exact repeats. Identical values can stand only once. Inconclusive results are not listed. A number with no mark means an inactive call. The source made the active and inactive calls. Calls come from the whole dose curve; as a rule, active = well fitted cell-killing curve with a large enough effect in the repeat runs (not every such curve was filed as active); inconclusive = weak or mixed curves, or effect the other way; inactive = no such curve, though single readings can be large or run the other way.

Experiment: qHTS assay to identify small molecule antagonists of the estrogen related receptor signaling pathway with the pleiotropic PPARgamma coactivator (PGC) from Tox21 10K library - cell viability counter screen (AID 1224840); note: nearly all actives have a fitted effect of over 40% in size
Settings: PGC/ERR reporter cells viability, CellTiter-Fluor, 17.5 h; series mostly up to 92.4 µM; viability change, negative = cytotoxic: at the top concentration
Text: National Center for Advancing Translational Sciences [NCATS]
NIH Chemical Genomics Center [NCGC]
U.S. Environmental Protection Agency [EPA]
National Institutes of Environmental Health Sciences [NIEHS]
National Toxicology Program [NTP]
U.S. Food and Drug Administration [FDA]
Estrogen related receptors (ERRs), the first orphan nuclear receptors discovered, play an important role in the control of cellular energy metabolism. ERRs are required for high-energy production in response to the environmental challenges. The pleiotropic PPARgamma coactivator (PGC) is a major partner of ERR and a key regulator in energy homeostasis. Together they have been implicated in the etiology of metabolic disorders such as Type 2 diabetes and metabolic syndrome. ERR-alpha was also identified as an adverse marker for breast cancer progression; ERR-alpha-positive tumors have a poor prognosis. To screen and to identify environmental compounds that perturb the ERR and PGC/ERR signaling pathways could provide valuable information for potential therapeutic or preventive measures in the treatment of metabolic disease. To differentiate true PGC/ERR antagonists or agonist from cytotoxic substances, the assay is multiplexed with cell viability assay.
Tox21 Assay Protocol Summary:
The PGC/ERR cells were dispensed at 2,000 cells/5 ul/well in 1536-well white plates using a Multidrop dispenser. After the assay plates were incubated at a 37 C/5% CO2 incubator for 6 hours, 23 nL of compounds dissolved in DMSO, positive and negative controls or DMSO only was transferred to the assay plate by a pin tool. The plates were incubated at 37 C for 17.5 hours. 1 ul/well of CellTiter-Fluor reagent was added into the assay plates using a Flying Reagent Dispenser. After 30-minute incubation at 37 C/5% CO2, the fluorescence intensity in the plates was measured using a ViewLux plate reader.
% is set by controls: 0 for no effect and ±100 for the full control effect; potency is the fitted concentration of half-maximal effect.

SMILES	viability change, negative = cytotoxic	Potency
C=C/C=C/C=C/CCCCC	-9.87% [at 19 µM]	
CCCCCCCCCCCCCCNCCO	-0.464% [at 42.5 µM]	
OCCN1CN(CCO)CN(CCO)C1	-0.146%	
Cc1cn[nH]c1	19.6% [at 42.5 µM]	
CCc1c(Br)c(Br)c(Br)c(Br)c1Br	0.984%	
Cc1c(C(=O)O)cccc1[N+](=O)[O-]	9.09%	
CCOC(=O)[C@@](C)(N)Cc1ccc(O)c(O)c1	3.32% [at 42.5 µM]	
Clc1cc(Cl)c(-c2c(Cl)c(Cl)cc(Cl)c2Cl)cc1Cl	-8.55% [at 42.5 µM]	
CC(C)(C)c1n[nH]c(=O)n(N)c1=O	0.0027%	
COc1ccccc1C=O	-2.8%	
C1CC(COCC2CO2)CCC1COCC1CO1 (stereo not given)	-16.4%	
C=CC(=O)OCCC#N	1.43%	
CS(C)(=O)=O	-1.27%	
Cc1ccc(N)cc1O	-5.06%	
O=C1OC(=O)c2ccc3c4c(ccc1c24)C(=O)OC3=O	-4.07%	
CC(C)N=C(N)/N=C(\N)Nc1ccc(Cl)cc1	3.63% [at 42.5 µM]	
CC(C)c1cccc(C(C)C)c1N1C(=O)c2ccc(O)cc2C1=O	8.12%	
Cc1cc2c(C(C)C)c(O)c(O)c(C=O)c2c(O)c1-c1c(C)cc2c(C(C)C)c(O)c(O)c(C=O)c2c1O		26.6 µM (active)
CCCCCCCCCCCCOC(=O)c1cc(O)c(O)c(O)c1		30.5 µM (active) and 6.11 µM (active)
CCCCCCCCCCCCCCCCCO	-0.916% [at 19 µM]	

SMILES	viability change, negative = cytotoxic	Potency
CC(=O)c1ccccc1N	8.48%	
CCCC(C)CCC(C)=O (stereo not given)	-1.17%	
CCc1cccc(C)c1	2.25%	
Cc1cc(=O)[nH]c(=O)[nH]1	-0.951%	
CCc1ccc(O)c(C(C)(C)C)c1	-16.6%	
CCCCN(C)C	7.32%	
C=C(C)C(=O)OCCC[Si](Cl)(Cl)Cl	2.41%	
CC[N+](CC)(CC)Cc1ccccc1	-12.8%	
CC1CNCC(C)O1 (stereo not given)	-0.0318%	
OCCCCl	0.234%	
CCO[Si](C)(C)OCC	-0.932%	
CCCCCCCC(OC)OC	-0.564% [at 42.5 µM]	
Nc1ncnc2c1ncn2[C@@H]1O[C@H](COP(=O)(O)O)[C@@H](O)[C@H]1O	6.84% [at 42.5 µM]	
CN1[C@@H]2CC[C@@H]1CC(OC(=O)C(CO)c1ccccc1)C2 (stereo not given in full)	0.212% [at 42.5 µM]	
OCCC(O)CO (stereo not given)	1.02%	
Cc1cncc(C)c1	-0.189%	
CC(=O)Oc1ccc(C2(c3ccc(OC(C)=O)cc3)C(=O)Nc3ccccc32)cc1	-3.9% [at 42.5 µM]	
CCC(=O)OCCc1ccccc1	-4.79%	
OCCCS	7.87%	
Oc1ccc(-c2ccc(O)cc2)cc1	-23.5%	
